The source of these data is PubChem BioAssay (NCI).

Molecules are shown by their SMILES. About 79,000 compounds went through this panel and 15% of them were active in at least one assay; those are over-represented in the sample as a whole. A number with no mark means an inactive call. Active and inactive are the calls of the source. No stated cut-off is given here; in the data, active means growth inhibition above about 70%; inactive means the rest.

The nature of assay [1]: NCI Yeast Anticancer Drug Screen. Data for the rad50 strain (AID 155).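 Further: 0% = growth of vehicle-only cultures of the same strain.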 To be noted: S. cerevisiae rad50 strain growth inhibition, stronger effect = higher value. The method in brief: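 Inhibition values express reduced yeast growth in compound-treated cultures relative to vehicle-treated controls.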
Assay [2] in a line: NCI Yeast Anticancer Drug Screen. Data for the mec2-1 strain (AID 157). To be noted: S. cerevisiae mec2-1 strain, stronger effect = higher value. The method in brief: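 Strain: mec2-1 (DNA repair/cell cycle alteration). Compound exposure, then growth measured; inhibition expressed relative to vehicle.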
The nature of assay [3]: NCI Yeast Anticancer Drug Screen. Data for the sgs1 mgt1 strain (AID 161).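 Further: 0% = growth of cultures given vehicle only.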 Conditions: S. cerevisiae sgs1 mgt1 strain, stronger effect = higher value. The method in brief: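 Mutant yeast exposed to compound; growth scored against vehicle-only wells.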
Assay [4] can be described thus: NCI Yeast Anticancer Drug Screen. Data for the cln2 rad14 strain (AID 165).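 Further: 0% = growth equal to vehicle treated cultures.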 To be noted: S. cerevisiae cln2 rad14 strain, stronger effect = higher value. The method in brief: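 Compounds are applied to the cln2 rad14 yeast strain, and growth is then compared with that of vehicle-treated cultures to give inhibition.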
Assay [5] can be described thus: NCI Yeast Anticancer Drug Screen. Data for the bub3 strain (AID 167). To be noted: S. cerevisiae bub3 mutant strain, stronger effect = higher value. The method in brief: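 Steps: expose the mutant yeast strain to compound; grow alongside vehicle-treated cultures; measure growth; express inhibition against the vehicle cultures.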
A short description of assay [6]: NCI Yeast Anticancer Drug Screen. Data for the mlh1 rad18 strain (AID 175). Conditions: S. cerevisiae mlh1 rad18 strain growth inhibition, stronger effect = higher value. The method in brief:
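Read-out is yeast growth inhibition, calculated against vehicle-only controls. The compound was applied to a strain engineered with DNA damage repair alterations.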

[7] abbreviates: at 5.0 µM (retest, dose inferred, filed as 0.5).
[8] abbreviates: at 50.0 µM (retest, dose inferred, filed as 5.0).

As for `COc1ccc(C2COc3cc(O)c(O)cc3C2)cc1` (stereo not given), the growth inhibition was 95% (active) in assay [1] (setting [7]); 99% (active) in assay [1] (setting [8]); 99.6% (active) in assay [1] (at 50.0 µM); 95% (active) in assay [2] (setting [7]); 99% (active) in assay [2] (setting [8]); 99.6% (active) in assay [2] (at 50.0 µM). Moreover, the growth inhibition in assay [3] (setting [7]) was 93% (active); in assay [3] (setting [8]) it was 99% (active); in assay [3] (at 50.0 µM), 99.8% (active); in assay [4] (setting [7]), 46%; in assay [4] (setting [8]), 99% (active); in assay [4] (at 50.0 µM), 99.6% (active). Also, the growth inhibition in assay [5] (setting [7]) was 98% (active); in assay [5] (setting [8]), 99% (active); in assay [5] (at 50.0 µM), 99.6% (active); in assay [6] (setting [7]) it was 99% (active); in assay [6] (setting [8]), 99% (active); in assay [6] (at 50.0 µM), 98.2% (active).

`CN(C)COC(=S)SCN(C)C`: the growth inhibition is 98% (active) in assay [1] (setting [7]); 98% (active) in assay [1] (setting [8]); 51.4% in assay [1] (at 50.0 µM); 96% (active) in assay [2] (setting [7]); 99% (active) in assay [2] (setting [8]); 54.1% in assay [2] (at 50.0 µM). For the same compound, the growth inhibition in assay [3] (setting [7]) was 99% (active); in assay [3] (setting [8]), 99% (active); in assay [3] (at 50.0 µM) it was 60.2%; in assay [4] (setting [7]) it was 93% (active); in assay [4] (setting [8]), 99% (active); in assay [4] (at 50.0 µM), 52.9%. Besides, the growth inhibition in assay [5] (setting [7]) was 96% (active); in assay [5] (setting [8]) it was 99% (active); in assay [5] (at 50.0 µM) it was 98.3% (active); in assay [6] (setting [7]), 96% (active); in assay [6] (setting [8]), 99% (active); in assay [6] (at 50.0 µM), 98.2% (active).

Take `Cc1cc(C)c(C(=O)/C=C/C(=O)c2ccccc2)c(C)c1`: the growth inhibition in assay [1] (setting [7]) is 86% (active); in assay [1] (setting [8]), 95% (active); in assay [1] (at 50.0 µM) it was 62.4%; in assay [2] (setting [7]) it was 89% (active); in assay [2] (setting [8]) it was 96% (active); in assay [2] (at 50.0 µM), 78.1% (active). Besides, the growth inhibition in assay [3] (setting [7]) is 85% (active); in assay [3] (setting [8]), 96% (active); in assay [3] (at 50.0 µM) it was 90.6% (active); in assay [4] (setting [7]), 51%; in assay [4] (setting [8]), 95% (active); in assay [4] (at 50.0 µM) it was 47.2%. The growth inhibition was 89% (active) in assay [5] (setting [7]); 96% (active) in assay [5] (setting [8]); 96% (active) in assay [5] (at 50.0 µM); 93% (active) in assay [6] (setting [7]); 96% (active) in assay [6] (setting [8]); 92.7% (active) in assay [6] (at 50.0 µM).

Consider `CCN(CC)CC(C)(C)C(=O)/C=C/c1ccc(Cl)c(Cl)c1`, for which the growth inhibition in assay [1] (setting [7]) is 6%; in assay [1] (setting [8]) it was 98% (active); in assay [1] (at 50.0 µM), 97.9% (active); in assay [2] (setting [7]), 9%; in assay [2] (setting [8]) it was 98% (active); in assay [2] (at 50.0 µM) it was 99.2% (active). Further, the growth inhibition was 18% in assay [3] (setting [7]); 94% (active) in assay [3] (setting [8]); 98% (active) in assay [3] (at 50.0 µM); 4% in assay [4] (setting [7]); 97% (active) in assay [4] (setting [8]); 89.2% (active) in assay [4] (at 50.0 µM). Moreover, the growth inhibition in assay [5] (setting [7]) was 1%; in assay [5] (setting [8]), 98% (active); in assay [5] (at 50.0 µM), 98.8% (active); in assay [6] (setting [7]) it was 8%; in assay [6] (setting [8]) it was 97% (active); in assay [6] (at 50.0 µM) it was 99% (active).

For the compound `CC1CC(C)CC(NC2=NCCO2)C1` (stereo not given), the growth inhibition in assay [1] (setting [7]) is 13%; in assay [1] (setting [8]), -5%; in assay [1] (at 50.0 µM) it was -4.1%; in assay [2] (setting [7]), 6%; in assay [2] (setting [8]), -5%; in assay [2] (at 50.0 µM), 22.2%. The growth inhibition was 12% in assay [3] (setting [7]); 13% in assay [3] (setting [8]); 21.6% in assay [3] (at 50.0 µM); 11% in assay [4] (setting [7]); 7% in assay [4] (setting [8]); 27.6% in assay [4] (at 50.0 µM). For the same compound, the growth inhibition in assay [5] (setting [7]) was 27%; in assay [5] (setting [8]), 15%; in assay [5] (at 50.0 µM) it was 7.8%; in assay [6] (setting [7]), 8%; in assay [6] (setting [8]) it was -12%; in assay [6] (at 50.0 µM), 21.1%.

With `Cc1cc(-c2ccccc2)nc2nc3ccccc3n12`, the growth inhibition in assay [1] (setting [7]) is 2%; in assay [1] (setting [8]) it was 30%; in assay [1] (at 50.0 µM) it was 7.95%; in assay [2] (setting [7]) it was 16%; in assay [2] (setting [8]) it was 21%; in assay [2] (at 50.0 µM), 5.8%. Moreover, the growth inhibition in assay [3] (setting [7]) was -11%; in assay [3] (setting [8]) it was 67%; in assay [3] (at 50.0 µM), 12.4%; in assay [4] (setting [7]), 14%; in assay [4] (setting [8]) it was 43%; in assay [4] (at 50.0 µM) it was -30.7%. The growth inhibition in assay [5] (setting [7]) was 21%; in assay [5] (setting [8]) it was 82% (active); in assay [5] (at 50.0 µM) it was 29.2%; in assay [6] (setting [7]), -6%; in assay [6] (setting [8]), 45%; in assay [6] (at 50.0 µM), 31.6%.

In the case of `O=C1C(c2ccccc2)=[N+]([O-])c2ccccc21`, the growth inhibition is 2% in assay [1] (setting [7]); 39% in assay [1] (setting [8]); 87.4% (active) in assay [1] (at 50.0 µM); 1% in assay [2] (setting [7]); 98% (active) in assay [2] (setting [8]); 98% (active) in assay [2] (at 50.0 µM). Further, the growth inhibition in assay [3] (setting [7]) was -2%; in assay [3] (setting [8]) it was 92% (active); in assay [3] (at 50.0 µM), 98.2% (active); in assay [4] (setting [7]), 0%; in assay [4] (setting [8]) it was 12%; in assay [4] (at 50.0 µM) it was 73.5% (active). Besides, the growth inhibition in assay [5] (setting [7]) is 29%; in assay [5] (setting [8]), 80% (active); in assay [5] (at 50.0 µM), 99.2% (active); in assay [6] (setting [7]) it was 4%; in assay [6] (setting [8]), 92% (active); in assay [6] (at 50.0 µM), 76.3% (active).

Regarding `O=C(CN(Cc1ccccc1)Cc1ccccc1)c1ccccc1`, the growth inhibition in assay [1] (setting [7]) is -2%; in assay [1] (setting [8]) it was 31%; in assay [1] (at 50.0 µM), 19.6%; in assay [2] (setting [7]) it was 1%; in assay [2] (setting [8]) it was 34%; in assay [2] (at 50.0 µM) it was -1.8%. The growth inhibition in assay [3] (setting [7]) was -2%; in assay [3] (setting [8]) it was 33%; in assay [3] (at 50.0 µM) it was 16.9%; in assay [4] (setting [7]), 3%; in assay [4] (setting [8]), 45%; in assay [4] (at 50.0 µM), 1.75%. In addition, the growth inhibition in assay [5] (setting [7]) was 4%; in assay [5] (setting [8]), 89% (active); in assay [5] (at 50.0 µM), 79.7% (active); in assay [6] (setting [7]) it was -1%; in assay [6] (setting [8]), 57%; in assay [6] (at 50.0 µM) it was 15.4%.

`CCC(=O)c1ccc2ccc3ccccc3c2c1`: the growth inhibition in assay [1] (setting [7]) was 6%; in assay [1] (setting [8]) it was 60%; in assay [1] (at 50.0 µM), 62.5%; in assay [2] (setting [7]) it was 8%; in assay [2] (setting [8]), 34%; in assay [2] (at 50.0 µM), 26.4%. Besides, the growth inhibition in assay [3] (setting [7]) was 4%; in assay [3] (setting [8]), 72% (active); in assay [3] (at 50.0 µM), 65.2%; in assay [4] (setting [7]) it was 4%; in assay [4] (setting [8]), 45%; in assay [4] (at 50.0 µM), -7.25%. Also, the growth inhibition in assay [5] (setting [7]) was 12%; in assay [5] (setting [8]) it was 87% (active); in assay [5] (at 50.0 µM) it was 68.8%; in assay [6] (setting [7]), 5%; in assay [6] (setting [8]), 64%; in assay [6] (at 50.0 µM), 50.9%.

In the case of `O=C1Oc2ccccc2C1c1ccccc1` (stereo not given), the growth inhibition in assay [1] (setting [7]) is 16%; in assay [1] (setting [8]), 90% (active); in assay [1] (at 50.0 µM) it was 28.6%; in assay [2] (setting [7]), 1%; in assay [2] (setting [8]), 87% (active); in assay [2] (at 50.0 µM) it was 35.5%. Also, the growth inhibition in assay [3] (setting [7]) is 4%; in assay [3] (setting [8]), 91% (active); in assay [3] (at 50.0 µM), -2.1%; in assay [4] (setting [7]), 10%; in assay [4] (setting [8]) it was 92% (active); in assay [4] (at 50.0 µM), 8.4%. The growth inhibition is -1% in assay [5] (setting [7]); 95% (active) in assay [5] (setting [8]); 34.5% in assay [5] (at 50.0 µM); 1% in assay [6] (setting [7]); 93% (active) in assay [6] (setting [8]); 27.5% in assay [6] (at 50.0 µM).
